PINK1 expr mod: A Quantitative High throughput Screen to Identify Chemical Modulators of PINK1 Expression | PINK1 immunofluorescence, high-content cytometry, 24 h | Potency, µM (series often up to 76.6 µM), for the others: top-dose activation (PINK1 increase), usual class: activators | 410,000 compounds, 0.2% hits | AID 624263, 2012; active = well fitted activation curve with a large enough effect; inconclusive = small, poorly fitted or top-dose-only effect; cell line not stated here; note: % of control where 0% means no effect; nearly all actives have a fitted effect of over 65% in size
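A stable cell line was treated with compounds at 5 concentrations for 24 hours, with CCCP as control. PINK1 levels and mitochondrial localization were measured by immunofluorescence with mitochondrial, cell and nuclear markers after fixation, read by laser-scanning cytometry.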
Sfp PPTase inh: qHTS Assay for Inhibitors of Bacillus subtilis Sfp phosphopantetheinyl transferase (PPTase); Biochemical Sfp PPTase activity, qHTS; Potency, µM, inactives show largest response in the series, negative = inhibition, actives largely listed as inhibitors; 310,000 compounds, 3.5% hits; 4'-phosphopantetheinyl transferase ffp (Bacillus subtilis), Q9F4F7;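 note: the enzyme is Sfp with the accession as filed and its product quenches rhodamine fluorescence; 0% = enzyme reaction without inhibitor and -100% = no enzyme wells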
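After 15 min at room temperature with compound, 15 nM Sfp received 5 uM rhodamine-CoA plus 12.5 uM BHQ-2-ybbR (50 mM Hepes pH 7.6, 10 mM MgCl2). Rate came from the fluorescence difference over 30 min, ex 525/em 598 nm.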
ClpP mod: qHTS Assay for Activators of ClpP; ATP-dependent Clp protease proteolytic subunit (Bacillus subtilis (strain 168)), P80244; purified B. subtilis ClpP, FRET peptide cleavage, 20 min; Potency, µM (titrated, usually from 57.5 µM), inactives show at the highest dose activity change, negative = active; 340,000 compounds, 1.9% hits; AID 651965, 2013; active = well fitted falling curve with a large enough effect; inconclusive = small, poorly fitted or top-dose-only effect; inactive = no such curve, though single readings can be large or run the other way; note: the source files actives as falling curves though it sought activators and does not explain the sign; nearly all actives have a fitted effect of over 65% in size
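Purified B. subtilis ClpP, 10 microg/mL final in Tris/HCl pH8 with KCl, BSA, glycerol and Tween-20, cleaved an Abz/nitrotyrosine-quenched decapeptide. Fluorescence (ex 320, em 430) was read at 0 and 20 min at room temperature. Delta was normalized to 5.8 microM ADEP and DMSO/no-enzyme controls.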
RORgamma inh: qHTS for inhibitors of ROR gamma transcriptional activity; Drosophila S2 Gal4-RORgamma UAS-luciferase reporter, 20 h; Potency, µM (titrated, usually from 53.6 µM), without a hit: top-dose activity change, negative = inhibition, most hits filed as inhibitors; Nuclear receptor ROR-gamma (Mus musculus), P51450; 310,000 compounds, 5.4% hits; note: % is set by controls: 0 for no effect and ±100 for the full control effect; nearly all actives have a fitted effect of over 60% in size
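A Gal4/UAS one-hybrid system in insect cells: metallothionein-promoter Gal4–ROR gamma fusion plus Photinus luciferase reporter. Copper sulfate 700 uM final, 20 hr ambient incubation, luminescent detection after 10 min with reagent.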
Epigenetic reg: Quantitative High-Throughput Screen for Regulators of Epigenetic Control. murine LDR cells, GFP reporter derepression, 30 h. Potency, µM (titrated, usually from 53.9 µM), inactives show top-dose GFP activation, most hits filed as activators. 280,000 compounds, 0.2% hits; note: % of control where 0% means no effect; nearly all actives have a fitted effect of over 60% in size
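Murine LDR cells carrying a silenced, genomically integrated CMV-driven GFP reporter were exposed to compound for 30 hours at 37 C. After PBS washes, GFP-positive cells (20–120 um objects) were counted by laser-scanning microplate cytometry.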
Gal4-VP16 FLuc: VP16 counterscreen qHTS for inhibitors of ROR gamma transcriptional activity. Drosophila S2 Gal4-VP16 UAS-luciferase, luminescence, 20 h. Potency, µM (series often up to 53.6 µM), for inactives: at the top dose activity, negative = inhibition, most hits filed as inhibitors. 310,000 compounds, 3.5% hits. AID 2546, 2010;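 note: Gal4-VP16 expression switched on by copper sulfate through the metallothionein promoter; % is set by controls: 0 for no effect and ±100 for the full control effect; nearly all actives have a fitted effect of over 50% in size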
Numbers without * were called inactive; ? = inconclusive; nt = no result given; ! = not confirmed by another sample; [ ] = remark or other dose. Hits are enriched below; roughly 8.1% of the tested compounds scored in any of these assays. Unless noted, calls come from the whole dose curve; as a rule, active = well fitted curve in the direction sought with a large enough effect; inconclusive = small, poorly fitted or top-dose-only effect, or another doubt; inactive = no such curve, though single readings can be large; an effect the other way counts as inactive or inconclusive. Potency is the fitted concentration of half-maximal effect.

SMILES	PINK1 expr mod	Sfp PPTase inh	ClpP mod	RORgamma inh	Epigenetic reg	Gal4-VP16 FLuc
O=Nc1onc(-c2ccc([N+](=O)[O-])cc2)c1NO	-1%	14%	0%	3.5µM*	-4%	4.5µM*
Cc1cc(/C=N/NC(=O)c2ccccc2F)c(C)n1-c1ccccc1	7%	2%	0%	13µM*	1%	?
C[C@H](NC(=O)c1nc[nH]c1C(=O)N[C@@H](CCCCNC(=O)OC(C)(C)C)C(=O)OC(C)(C)C)C(=O)OCc1ccccc1	4%	31%	1%	-20%	nt	?
O=S(=O)(NCc1ccccn1)c1ccccn1	-1%	-12%	1%	11µM*	nt	-1%
COCCNc1ncnc2ccc(-c3ccccc3OC)cc12	1%	10%	nt	?	nt	?
Cc1ccccc1C(=O)Nc1cccc(NC(=S)NC(=O)c2cccs2)c1	4%	-23%	-1%	?	0%	?
Cc1nn(C)c2c1c(-c1ccccc1)cc(=O)n2Cc1ccccc1Cl	4%	nt	28µM*	nt	1%	nt
O=C(O)C12CC3CC(C1)CC(n1ncc(NCc4ccco4)c(Cl)c1=O)(C3)C2	0%	35µM*	nt	24%	0%	0%
CCc1cc2c(cc3c(=O)n(CC(=O)NC4CCC(C)CC4)ncn32)s1 (centres undefined)	0%	nt	-6%	nt	0%	nt
COc1cc(=O)n2c(c1C(=O)NCc1ccco1)CCN(C(=O)c1cccnc1SC)CC2	0%	nt	nt	nt	nt	nt
CNC(=O)c1c(NC(=O)c2cc(=O)c3ccccc3o2)sc2c1CCC2	-5%	nt	-1%	nt	0%	nt
O=C(Nc1ccccc1F)Nc1ccccc1Br	3%	25%	2%	31%	-2%	?
COc1cccc(/C=N/NC(=O)c2cccc3ccccc23)c1	7%	7%	-6%	-4%	nt	4%
CC1(C)CC(N=C=O)CC(C)(CN=C=O)C1 (centres undefined)	nt	nt	nt	1%	nt	1%
Cc1cccc(NC(=S)NNC(=O)c2csc(C)c2)c1	-1%	4%	1%	5µM*	-2%	?
C/C(=N\NC(N)=S)C1C2C3CC4C5CC(C42)C1C53 (centres undefined)	0%	9%	nt	1.1µM*	0%	?
CCOC(=O)N/N=C/c1cc(C)n(-c2ccccc2)c1C	2%	9%	-3%	-2%	-1%	22%
COC(=O)c1c(NC(=O)CN2CCC3(O)CCCCC3C2c2cc(OC)ccc2OC)sc(C)c1C (centres undefined)	3%	-10%	28µM*	?	-2%	-9%
O=C(Nc1ncnc2sc3c(c12)CCCCC3)c1ccc(F)cc1	11%	6%	1%	7.1µM*	0%	13µM*
COc1ccc(/C=C2\SC(=S)N(CC(=O)OCC(=O)Nc3cc(Cl)cc(Cl)c3)C2=O)cc1	0%	20µM*	-2%	-20%	5%	-9%
CN(CC(=O)Nc1ccc(F)cc1)C(=O)COC(=O)Cc1c(F)cccc1Cl	2%	nt	nt	nt	nt	nt
O=C(/C=C/c1ccccc1)NC(=S)Nc1ccc(CN2CCOCC2)cc1	3%	9%	nt	4µM*	-2%	?
COC(=O)CSc1nc(-c2ccc(C)cc2)c2c(c1C#N)CCCC2	-1%	?	28µM*	2%	-1%	0%
COc1ccccc1NS(=O)(=O)c1cccc(C(=O)N/N=C/c2ccc(C)o2)c1	0%	-20%	-7%	11µM*	-1%	14µM*
O=C(Nc1ccccc1)N1N=C(c2ccc(F)cc2)CC1c1ccc(F)cc1 (centres undefined)	10%	-3%	?	34%	-2%	1%
SMILES	PINK1 expr mod	Sfp PPTase inh	ClpP mod	RORgamma inh	Epigenetic reg	Gal4-VP16 FLuc
Cc1ccc(C(=O)NCCn2cc(SCC(=O)Nc3nnc(C)s3)c3ccccc32)cc1	-1%	-16%	-1%	14µM*	-3%	1%
COc1cccc(/C=N/NC(=O)CNC(=O)c2ccco2)c1O	0%	13%	-5%	1.6µM*	6%	20µM*
COc1ccc(Br)c(C(=O)N2CCN(S(=O)(=O)/C=C/c3ccccc3)CC2)c1	-1%	11%	28µM*	21%	-5%	-13%
c1ccc2c(-c3nc(-c4ccncc4)no3)cccc2c1	-6%[38.3 µM]	10µM*	32µM*	-42%	1%	-7%
O=C(CSc1nnc(-c2cccs2)o1)Oc1ccc(Cl)cc1	0%	nt	23%	nt	-4%	nt
C=CC[C@H](c1ccc(F)cc1)N(CC(C)C)S(=O)(=O)C=C	nt	nt	2%	nt	nt	nt
CCOC(=O)CC(=O)COc1nc2cc3c(nc2o1)CCCC3	0%	-6%	0%	2%	nt	0%
O=S(=O)(c1ccccc1Br)N(Cc1ccccc1)Cc1ccco1	nt	-1%	nt	3%	nt	-13%
O=C(c1cc2sccc2n1Cc1ccc(F)cc1)N1CCN(c2nc3ccccc3s2)CC1	-2%	2%	-4%	?	2%	11µM*
O=C(NNC(=S)Nc1ccccc1Cl)c1ccccc1Br	2%	-10%	-7%	7.9µM*	nt	?
COc1ccc(/C=C/c2cnc3ccccc3n2)cc1OC	-1%	nt	-7%	nt	nt	nt
O=C(NNC(=O)c1cccnc1)NC1CCCCC1	5%	13%	-1%	-14%	-1%	14%
Cc1cccc(Cn2c(COc3ccccc3)nc3ccccc32)c1	4%	nt	1%	nt	13%	nt
NC(=O)c1nsc(C(=O)N(CC(=O)NC2CCCCC2)Cc2ccc3c(c2)OCO3)c1N	0%	nt	-18%	nt	nt	nt
COc1cccc(/C=N\NC(C)=O)c1OC/C=C/c1ccccc1	?	-1%	-15%	8.9µM*	nt	11µM*
Cc1ccc(Cn2c(Cc3ccccc3)nc3ccccc32)cc1	1%	-4%	-3%	8.9µM*	2%	?
O=C(NC(=S)Nc1ccccc1N1CCOCC1)c1cccs1	3%	2%	0%	6.3µM*	1%	14µM*
COc1ccc(-c2nnc(SCC(=O)Oc3c(C)cccc3C)o2)cc1OC	2%	nt	4%	nt	-4%	nt
S=C1NCN(CCc2ccccc2)CN1Cc1ccccc1	4%	-5%	-3%	5%	1%	3%
